TROY signal inh: blocks TROY-dependent signaling in reporter cells. Q293 LMP1-TROYcd NF-kB luciferase reporter, 4 h. inhibition, % at 10 µM. 360,000 compounds, 0.98% hits. AID 1347056;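 active = compounds whose plate-normalised and pattern-corrected inhibition of the luciferase reporter signal at the single screening dose is 50% or more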
TWEAK Fn14 block: blocks TWEAK-Fn14 interaction in a reporter cell assay | inhibition, % at 10 µM | 360,000 compounds, 2% hits | AID 1159606 | TWEAK-stimulated Fn14 reporter cells, luciferase luminescence, 8 h; in the data active = inhibition above about 50%
Peg3 promoter: reduces Peg3 promoter-driven luciferase expression in HeLa; inhibition, % at 20 µM; AID 588405; 360,000 compounds, 1.7% hits; HeLa PEG-Prom luciferase reporter, luminescence, overnight;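 active = inhibition of at least 50% at 20 µM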
Shn3 3UTR inh: Schnurri-3 reporter inhibition in Clone20 osteoblasts. inhibition, % at 12.5 µM. 360,000 compounds, 0.52% hits. Clone20 osteoblast Shn3 3'UTR firefly luciferase, 24 h;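 active = mean inhibition of at least 75% with every replicate also reaching 75%; inconclusive = mean inhibition at least 75% but some replicate below; inactive = mean inhibition below 75%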
MITF TRPM1 inh: MITF TRPM1 promoter inhibition in SK-MEL-5 cells | inhibition, % at 12.5 µM | SK-MEL-5 TRPM1 promoter luciferase, 24 h | 330,000 compounds, 0.83% hits;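 active = mean inhibition across replicates of 60% or more, whatever share of single replicates reaches that level; inconclusive = some that reach 60%, reason not given; inactive = mean inhibition across replicates below 60%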
LMP1 NFkB inh: Epstein-Barr LMP1 NF-kappaB reporter inhibition; LMP1-induced NF-kappaB luciferase reporter cells, luminescence; inhibition, % at 12.5 µM; 350,000 compounds, 0.69% hits; AID 504558; in the data active = inhibition above about 41%; inconclusive = no clear call, values can overlap the other calls
Each line names hits and unclear results; the compound was inactive in the other large screens. Most compounds without a hit are left out; they make up all but 4.1% or so of the library.

CCOC(=O)c1c(C)n(C)c2ccc(OCC(O)CN3CCN(C)CC3)cc12 (configuration not stated)	none
Fc1ccc(Sc2nc(-c3ccccc3)nnc2C(F)(F)F)cc1	Peg3 promoter 84.4
NC(=O)CCS(=O)(=O)CCN1CCCCC1	none
CCCN1CCC(C)(C(=O)Nc2ccccc2Oc2ccccc2)C1 (configuration not stated)	none (no result: MITF TRPM1 inh, LMP1 NFkB inh)
O=C(O)CCCc1ccc2c(c1)CCc1ccccc1-2	TWEAK Fn14 block 56, MITF TRPM1 inh 88
CCOc1ccc(Cl)cc1-c1cc(C(=O)NCCc2ccncc2)[nH]n1	none (no result: MITF TRPM1 inh, LMP1 NFkB inh)
COc1ccc(CCNC(=O)CCN2C(=O)c3cccc4cccc(c34)C2=O)cc1OC	none
CCN(CC)c1ccc(C=Nc2ccc(N(C)C)cc2)c(O)c1	TWEAK Fn14 block 58
Cc1ccc([N+](=O)[O-])cc1-c1ccc(/C=N/NC(=O)c2cc3c(ccc4ccccc43)o2)o1	none
CC[C@@]1(c2ccccc2OC)C(=O)N(C(=O)OC)N1C(=O)OC	none
O=c1cc(-c2ccccc2Cl)oc2cccc(O)c12	none
CCc1cccc(CC)c1NC(=O)COC(=O)c1cccc(S(=O)(=O)N2CCc3ccccc3C2)c1	none
CN(C)CCCN(C(=O)CCOc1ccccc1)c1nc2c(F)cccc2s1	Peg3 promoter 50
COC(=O)c1c(-c2ccccc2Cl)noc1/C=C/N(C)C	none
O=C1NCCOC(=O)[C@@H](Cc2ccc(F)cc2)CC/C=C/C[C@@H]1CC(=O)N(CCO)Cc1ccccc1	Shn3 3UTR inh 90.9
O=C(NCCCN1CCCC1=O)[C@H](CSCc1ccccc1)N1Cc2ccccc2C1=O	none
O=[N+]([O-])/C(=C\Nc1ccc(F)cc1F)S(=O)(=O)c1ccccc1	none
[C-]#[N+][C@H](O[C@@H]1O[C@H](CO)[C@@H](O)[C@H](O)[C@H]1O)c1ccccc1	none (no result: MITF TRPM1 inh)
Cc1cc(NC(=O)COC(=O)CCNS(=O)(=O)c2ccccc2)n(-c2ccccc2)n1	none
COc1cc(NC(=O)Cc2ccccc2)ccc1NC(=O)c1ccccc1	none
CCc1ccccc1NC(=O)c1ccc(OCc2c(C)noc2C)cc1	none
CCS(=O)(=O)N1CCC(NC(=O)C(Cc2cccc(OC)c2OC)NC(C)=O)CC1 (configuration not stated)	TWEAK Fn14 block 85
COc1ccc(-c2cc3c(=O)n(CC(=O)NCCCN4CCC(N5CCCCC5)CC4)nc(C)n3n2)cc1	MITF TRPM1 inh 72
C[C@@H](NC(=O)c1ncn2c1c(=O)[nH]c1ccc(Br)cc12)c1ccccc1	Peg3 promoter 79.1 (no result: MITF TRPM1 inh)
Cc1ccc(S(=O)(=O)N2[C@@H](c3ccc(C(C)(C)C)cc3)C(C(=O)O)=CC[C@H]2c2ccc(C(C)C)cc2)cc1	TROY signal inh 87, TWEAK Fn14 block 94
COc1cc(OC)c(N(C)S(=O)(=O)c2cccc(C(=O)OCC(=O)c3c[nH]c4ccccc34)c2)cc1Cl	TWEAK Fn14 block 96
CN(CCOc1ccc(-c2ccn(S(=O)(=O)c3cccc4ccccc34)n2)cc1)c1ccccn1	none
COc1ccc(Cc2nnc(SCC(=O)Nc3c(C)cccc3C)[nH]c2=O)cc1	none
O=C(Nc1ccc(SC(F)(F)F)cc1)c1ccccn1	none
COc1ccc(/C=N/NC(=O)c2cccnc2)cc1COc1ccc([N+](=O)[O-])c(C)c1	TROY signal inh 55
O=C(Nc1ccc(Cl)cn1)c1ccc(Oc2ccccc2)cc1	none
Cc1cc(C(=O)Nc2nc(C)c(C(=O)N(C)C)s2)ccc1[N+](=O)[O-]	TROY signal inh 61.8, TWEAK Fn14 block 53.5
CC(=O)Nc1ccc(-c2ccnc3c2CC(C(=O)Nc2ccccc2)O3)cc1 (configuration not stated)	none (no result: MITF TRPM1 inh, LMP1 NFkB inh)
COc1cccc2c1C(=O)C=C(C)C2=O	MITF TRPM1 inh inconclusive
COC(=O)c1cc2n(n1)CCN(Cc1ccccc1Cl)C2=O	LMP1 NFkB inh 69.6
COc1ccc(NC(=O)N(C)[C@H]2C[C@H]3c4[nH]c5ccccc5c4CCN3C[C@H]2[C@H](C)O)cc1	none (no result: MITF TRPM1 inh)
CC(=O)Oc1ccc(-c2cccc(C(=O)OCC(=O)Nc3ccccc3Oc3ccccc3)c2)cc1	none
